Compounds with a hit are over-represented: about 8.2% of the library has one in this group of screens.
MCF10A rereplic: induces DNA re-replication in MCF 10a normal breast cells; MCF 10A DNA re-replication, Hoechst nuclear intensity, 48 h; Potency, µM (series often up to 46.1 µM), hits mostly activators; hit rate 2.9% among 350,000; AID 624296; also: nearly all actives have a fitted effect of over 50% in size
KB-3-1 tox: kills parental KB-3-1 adenocarcinoma cells. KB-3-1 viability, CellTiter-Glo ATP luminescence, 72 h. Potency, µM (titrated, usually from 46.1 µM), usual class: cytotoxic. hit rate 1.4% among 400,000. AID 1347075; also: nearly all actives have a fitted effect of over 60% in size
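Cytotoxicity in the drug-sensitive parental line KB-3-1 was scored as loss of CellTiter-Glo luminescence following 72 h incubation with compound. Values come from curve fitting of normalized concentration-response data.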
ELG1 DNA repair: blocks ELG1-dependent DNA repair in HEK293T cells | hit rate 2.3% among 330,000 | AID 504467 | HEK293T ELG1-luciferase reporter, luminescence, 16 h; DNA damage induced by 5-fluorouridine | Potency, µM (doses to about 46.1 µM), actives largely listed as inhibitors; also: nearly all actives have a fitted effect of over 55% in size
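Overnight (16 hr) co-exposure of 2,000 cells/well to 5-fluorouridine and compound at 37 °C preceded detection. Luciferase was quantified via ONE-Glo luminescence; loss of signal denotes inhibition.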
SW480 rerep: inducers of DNA re-replication in SW480 colon cancer cells; Potency, µM (titrated, usually from 46.1 µM), most hits filed as activators; SW480 DNA re-replication, Hoechst DNA content imaging, 48 h; hit rate 1.8% among 340,000; also: nearly all actives have a fitted effect of over 55% in size
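Image-based DNA-content assay: after two days of treatment, nuclei were labelled with the DNA dye Hoechst and imaged, and hits were compounds raising the count of nuclei showing high fluorescence intensity.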
KB-V1 MDR tox: KB-V1 MDR subline cytotoxicity; AID 1347076; KB-V1 MDR cells viability, CellTiter-Glo, 72 h; hit rate 3.4% among 400,000; Potency, µM (titrated, usually from 46.1 µM), most hits filed as cytotoxic; also: nearly all actives have a fitted effect of over 60% in size
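Drug-selected KB-V1 cells, grown in DMEM lacking phenol red with 10% FBS, receive compound titrations; after three days at 37 degrees C, surviving cell ATP is quantified by CellTiter-Glo luminescence and responses normalized and curve-fitted.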
Each line names hits and unclear results; the compound was inactive in the other large screens; ! = a repeat was not active. Calls follow the shape of the dose curve; as a rule, active = well fitted curve in the direction sought with a large enough effect; inconclusive = small, poorly fitted or top-dose-only effect, or another doubt; inactive = no such curve, though single readings can be large; an effect the other way counts as inactive or inconclusive.

CN(Cc1nc(-c2ccncc2)no1)S(=O)(=O)c1ccccc1	none
COc1cc(/C=C/C(=O)c2c(O)ccc3c(C)cc(=O)oc23)ccc1O	KB-3-1 tox inconclusive, KB-V1 MDR tox inconclusive (no result: ELG1 DNA repair)
COc1ccc(S(=O)(=O)N2Cc3ccccc3CC2C(=O)Nc2nccs2)cc1 (stereo unspecified)	ELG1 DNA repair inconclusive, KB-V1 MDR tox 21µM
CN=c1scc(-c2ccc([N+](=O)[O-])cc2)n1/N=C/c1ccco1	ELG1 DNA repair inconclusive
Cc1cccc(Cc2cnc(N3C(=N)SC(C)C3=O)s2)c1 (stereo unspecified)	ELG1 DNA repair inconclusive, KB-V1 MDR tox inconclusive
CCCCCCCCCC[n+]1cccc2c3ccccc3ccc21	KB-3-1 tox 1.2µM, ELG1 DNA repair 2.3µM
CCS(=O)(=O)Nc1ccc(C2=NN(C(=O)c3ccco3)C(c3ccco3)C2)cc1 (stereo unspecified)	MCF10A rereplic 9.2µM, KB-3-1 tox 3.7µM, ELG1 DNA repair inconclusive, SW480 rerep inconclusive, KB-V1 MDR tox inconclusive
Cc1ccc(Cn2nnc3c(=O)n(CC(=O)NCc4ccccc4)cnc32)cc1	MCF10A rereplic 9.2µM, KB-3-1 tox inconclusive, SW480 rerep 9.2µM
Cc1cc(N2CCOCC2)nc2ccc(NC(=O)CCC(=O)N3CCC(C)CC3)cc12	ELG1 DNA repair inconclusive
COc1cc(/C=C(\C#N)C(=O)c2ccc(O)c(O)c2)cc(I)c1O	none
Cc1cccc(N=C2CCCC2C(=O)Nc2cccc(C)c2C)c1C (stereo unspecified)	none (no result: ELG1 DNA repair)
Clc1ccccc1-c1ccc(/C=N/n2cnnc2)o1	KB-3-1 tox 5.8µM, KB-V1 MDR tox 3.3µM
CC(=O)c1cc(C#N)c(SCc2ccccc2C#N)nc1C	MCF10A rereplic inconclusive, KB-3-1 tox 16µM, SW480 rerep inconclusive, KB-V1 MDR tox 10µM
OCCN1CCN(c2ncnc3c2c(-c2ccccc2)cn3-c2ccc(Br)cc2)CC1	MCF10A rereplic inconclusive, KB-V1 MDR tox inconclusive
CSc1ccc(CN(C)C(=O)CNC(=O)CNS(=O)(=O)c2ccc(C)c(C)c2)cc1	none
C[C@@H](NC(=O)c1[nH]cnc1C(=O)Nc1cccc(Cl)c1)c1ccccc1	MCF10A rereplic 12µM, ELG1 DNA repair inconclusive
O=C(CSc1ccc(S(=O)(=O)N2CCCC2)cn1)Nc1ccc([N+](=O)[O-])cc1C(F)(F)F	KB-3-1 tox inconclusive, KB-V1 MDR tox 5.2µM (no result: ELG1 DNA repair)
Cc1ccccc1S(=O)(=O)Cc1ccc(C(=O)N2CCN(c3cccc(Cl)c3)CC2)o1	KB-3-1 tox 4.1µM, KB-V1 MDR tox 4.6µM (no result: MCF10A rereplic, ELG1 DNA repair, SW480 rerep)
O=C(CNC(=O)C12CC3CC(CC(C3)C1)C2)Nc1ncccc1O	KB-V1 MDR tox inconclusive
CN(C)c1ccc(C=Cc2cnccn2)cc1	MCF10A rereplic 18µM, SW480 rerep inconclusive (no result: ELG1 DNA repair)
COc1ccccc1CCNC(=O)C1CCC(=O)N(C2CCCCCC2)C1 (stereo unspecified)	none
O=C(N[C@H]1C/C=C\C[C@@H](CC(=O)N(CCO)Cc2ccccc2)C(=O)NC[C@H](c2ccccc2)OC1=O)OCC1c2ccccc2-c2ccccc21	MCF10A rereplic 6.51µM, KB-3-1 tox inconclusive, ELG1 DNA repair inconclusive
CCOc1ccccc1NC(=O)c1cc2cc(C)ccc2n1C	KB-3-1 tox inconclusive, KB-V1 MDR tox 8.2µM (no result: MCF10A rereplic, ELG1 DNA repair, SW480 rerep)
Cc1cccc(-n2c(=O)c3c(c4cc(C)ccc4n3C)n(Cc3ccccc3F)c2=O)c1	none (no result: MCF10A rereplic, ELG1 DNA repair, SW480 rerep)
CS(=O)(=O)c1ccc(Cl)c(NC(=O)CN2CCCC2c2ccc3c(c2)OCCCO3)c1 (stereo unspecified)	ELG1 DNA repair inconclusive
COc1cccc2c1C(=O)C=C(C)C2=O	MCF10A rereplic 23µM, KB-3-1 tox inconclusive, ELG1 DNA repair inconclusive, SW480 rerep inconclusive, KB-V1 MDR tox inconclusive
CCCOc1ccc(NC(=O)C2CC(=O)N/C(=N/N=C(C)/C=C/c3ccc(N(C)C)cc3)S2)cc1 (stereo unspecified)	MCF10A rereplic 5.17µM, KB-3-1 tox inconclusive, ELG1 DNA repair inconclusive, SW480 rerep 18.4µM, KB-V1 MDR tox 16.4µM
Cc1ccc(S(=O)(=O)NCC(=O)NCC(=O)N(C)Cc2ccc3ccccc3c2)cc1C	MCF10A rereplic inconclusive, KB-3-1 tox inconclusive, ELG1 DNA repair inconclusive, KB-V1 MDR tox 13µM
Cc1cc(C)c(C)c(S(=O)(=O)N2CCC(C(=O)Nc3ccc(S(=O)(=O)N4CCOCC4)cc3)CC2)c1C	MCF10A rereplic inconclusive, KB-3-1 tox inconclusive, ELG1 DNA repair 12µM, KB-V1 MDR tox inconclusive
COc1ccc(-c2c3c(nc4sc(C(=O)Nc5cc(C)on5)c(N)c24)CCC3)cc1	MCF10A rereplic 1.5µM, ELG1 DNA repair inconclusive, SW480 rerep 18µM
N#CC1(NC(=O)COC(=O)C23CC4CC(CC(O)(C4)C2)C3)CCCCC1	none
C[C@H](NC(=O)c1ccco1)C(=O)Nc1nc(-c2ccccn2)cs1	SW480 rerep inconclusive, KB-V1 MDR tox 4.1µM (no result: ELG1 DNA repair)
CC(C)c1ccc(N(C(=O)c2snc(C(N)=O)c2N)C(C(=O)NCC2CCCO2)c2ccc(N(C)C)cc2)cc1 (stereo unspecified)	MCF10A rereplic inconclusive, KB-3-1 tox inconclusive, ELG1 DNA repair inconclusive, KB-V1 MDR tox 20.6µM
CC(=O)c1ccc(NS(=O)(=O)c2ccc(-n3cccn3)cc2)cc1	none (no result: MCF10A rereplic, ELG1 DNA repair, SW480 rerep)
Cc1ccc(N/C(N)=N/c2nc3c(c(=O)[nH]2)CCCC3)c(C)c1	none
Cc1ccc(S(=O)(=O)[N-]c2nc3ccccc3nc2-n2cc[n+](CCC(C)C)c2)cc1	none
Cc1cc(NC(=O)C(C)SCC(=O)OCC(=O)N(Cc2ccccc2)C(C)(C)C)no1 (stereo unspecified)	none
CCCN(CCC)CC(O)Cn1cc(/C=C/C(=O)c2cccs2)c2ccccc21 (stereo unspecified)	MCF10A rereplic inconclusive, KB-3-1 tox inconclusive, SW480 rerep 16µM, KB-V1 MDR tox inconclusive
O=C(CNC(=O)C1COc2ccccc2O1)N/N=C\c1ccc(Br)cc1 (stereo unspecified)	KB-V1 MDR tox inconclusive
O=C(c1ccc(Cl)cc1)N1CCN(c2ccc(F)cc2)CC1	ELG1 DNA repair inconclusive, KB-V1 MDR tox 16.4µM
C#CCOCCOCCOCCNc1nc(N2CCN(C(=O)[C@H](CCCN=C(N)N)n3cc(C(N)[C@H](C)CC)nn3)CC2)nc(N2CCN(C(=O)[C@H](CC(N)=O)n3cc(C(N)[C@@H](C)CC)nn3)CC2)n1 (stereo partly specified)	none
COC(=O)Nc1ccc(SCC(=O)c2cccc([N+](=O)[O-])c2)cc1	MCF10A rereplic 23.1µM, SW480 rerep inconclusive
Oc1ccc2[nH]ccc2c1	ELG1 DNA repair inconclusive, SW480 rerep 8.2µM
Clc1ccc2nc(COc3ccccc3)[nH]c2c1	MCF10A rereplic 3.3µM, KB-3-1 tox inconclusive, ELG1 DNA repair inconclusive, SW480 rerep 7.3µM
O=C(O)c1cc(N/N=C/c2ccc(-c3ccc(F)cc3)o2)ccc1Cl	MCF10A rereplic 18µM, ELG1 DNA repair inconclusive, SW480 rerep 18µM
CCc1cc(C(=O)Cc2ccc(F)cc2)c(O)cc1O	KB-3-1 tox inconclusive, ELG1 DNA repair inconclusive, KB-V1 MDR tox 16µM
CN(C(=O)COC(=O)c1n[nH]c2ccccc12)c1ccccc1	ELG1 DNA repair inconclusive, KB-V1 MDR tox 8.2µM
Cc1ccc(NC(=O)CSc2nc3c(oc4ccccc43)c(=O)n2Cc2ccco2)cc1	none (no result: MCF10A rereplic, ELG1 DNA repair, SW480 rerep)
O=C(N/N=C/c1ccsc1)c1cc(-c2cccs2)nc2ccccc12	MCF10A rereplic 5.8µM, KB-3-1 tox inconclusive, ELG1 DNA repair inconclusive, SW480 rerep 6.51µM, KB-V1 MDR tox 13µM

High-throughput results from PubChem.
